# Source: the antibiotic and cytotoxicity screens of Wong et al. (2023)
# Out of some 39,000 compounds screened, about 3,300 (8.5%) were called active. The entries come from a sample that favours actives as a whole.
# Tested on: HepG2
# Test: cytotoxicity call (relative viability < 0.9)
# Settings: 10 µM
row,Compound,cytotoxicity call
1,C[C@@H]1CN([C@@H](C)CO)C(=O)c2cc(NC(=O)NC3CCCCC3)ccc2O[C@@H](C)CCCCO[C@H]1CN(C)Cc1ccccc1,inactive
2,Cc1noc(C2CNC2)n1,inactive
3,C[C@@H]1CN([C@@H](C)CO)C(=O)Cc2cc(NC(=O)Nc3ccc(C(F)(F)F)cc3)ccc2O[C@@H]1CN(C)Cc1ccc(-c2ccccc2)cc1,active
4,Cc1ccc(S(=O)(=O)N2C[C@H](O)COC[C@H]3O[C@H](CC(=O)NCCCN(C)C)CC[C@@H]32)cc1,inactive
5,O=C1N[C@@H](c2ccccc2)COCc2cn(nn2)CC[C@@H](Cc2ccc(C(F)(F)F)cc2)C(=O)N[C@@H](c2ccccc2)COCc2cn(nn2)CC[C@H]1Cc1ccc(C(F)(F)F)cc1,inactive
6,COc1ccc(S(=O)(=O)N[C@H]2CC[C@@H](CC(=O)N3CCN(c4ccccc4)CC3)O[C@H]2CO)cc1,inactive
7,Cn1cnc(S(=O)(=O)N2C[C@H](O)COC[C@@H]3O[C@H](CC(=O)NC4Cc5ccccc5C4)CC[C@H]32)c1,inactive
8,CCc1c(C(=O)OC)nnc2cc(C)nn12,inactive
9,C[C@H]1CCCCO[C@H](CN(C)C(=O)Nc2ccc(C(F)(F)F)cc2)[C@@H](C)CN([C@@H](C)CO)C(=O)c2cc(NS(=O)(=O)c3ccccc3)ccc2O1,active
10,CNC(=O)C[C@@H]1CC[C@@H]2[C@H](COC[C@H](O)CN2C(=O)c2ccc3c(c2)OCO3)O1,inactive
11,N=C1CCCN1Cc1[nH]c(=O)[nH]c(=O)c1Cl,inactive
12,C[C@@H]1CCCCO[C@@H](CN(C)C(=O)Nc2cccc3ccccc23)[C@H](C)CN([C@H](C)CO)C(=O)c2cc(NS(=O)(=O)c3ccccc3)ccc2O1,active
13,Cc1ccc(S(=O)(=O)Nc2cccc3c2O[C@H](CN(C)Cc2ccc(C(F)(F)F)cc2)[C@@H](C)CN([C@@H](C)CO)C3=O)cc1,inactive
14,Cc1ccc(S(=O)(=O)N(C)C[C@@H]2OCCCC[C@H](C)Oc3ccc(NS(=O)(=O)c4ccc(Cl)cc4)cc3C(=O)N([C@H](C)CO)C[C@H]2C)cc1,active
15,O=S(=O)(c1cccc(OC(F)F)c1)N1[C@@H]2CC[C@@H](C2)[C@H]1c1nc2cccc(OCc3ccccc3)c2[nH]1,inactive
16,COc1c(O)cc2c(c1O)C1OC(CO)C(O)C(O)C1OC2=O (stereo unspecified),inactive
17,C[C@H](CO)N1C[C@H](C)[C@H](CN(C)Cc2ccncc2)Oc2c(NC(=O)c3cnccn3)cccc2C1=O,inactive
18,CN(Cc1cc(Br)cc(Br)c1N)C1CCCCC1.Cl,inactive
19,C[C@H](CO)N1C[C@H](C)[C@H](CN(C)Cc2ccc(C(=O)O)cc2)Oc2ccc(NS(=O)(=O)c3cn(C)cn3)cc2CC1=O,inactive
20,Cc1noc(C)c1NC(=O)N(C)C[C@@H]1Oc2ncc(C#CCN(C)C)cc2C(=O)N([C@H](C)CO)C[C@H]1C,inactive
21,CC(C)CC#Cc1ccc2c(c1)O[C@@H](CN(C)C(=O)Cc1ccncc1)[C@@H](C)CN([C@H](C)CO)S2(=O)=O,inactive

row,Compound,cytotoxicity call
1,COCC(=O)N1C[C@H](C)[C@@H](OC)CN(C)C(=O)c2cc(NC(=O)Nc3ccccc3)ccc2OC[C@H]1C,inactive
2,Cc1ccc(S(=O)(=O)N[C@H]2CC[C@H](CC(=O)N3CCC(Cc4ccccc4)CC3)O[C@@H]2CO)cc1,inactive
3,Cc1noc(C)c1S(=O)(=O)N(C)C[C@@H]1OCCCC[C@@H](C)Oc2ccc(NC(=O)Nc3ccc(C(F)(F)F)cc3)cc2C(=O)N([C@H](C)CO)C[C@H]1C,inactive
4,C=CCC[C@H](Cc1ccc(F)cc1)C(=O)OC[C@@H](NC(=O)[C@@H](CC=C)CC(=O)N(CCO)Cc1ccccc1)c1ccccc1,inactive
5,O=C(Nc1ccc(C(F)(F)F)cc1)Nc1ccc2c(c1)[C@@H]1C[C@H](CC(=O)N3CCc4ccccc4C3)O[C@H](CO)[C@@H]1O2,inactive
6,COc1ccc(NC(=O)Nc2ccc3c(c2)C(=O)N([C@H](C)CO)C[C@H](C)[C@@H](CN(C)S(=O)(=O)c2ccccc2)OCCCC[C@@H](C)O3)cc1,inactive
7,C[C@@H]1CN([C@@H](C)CO)C(=O)Cc2cc(NC(=O)Nc3ccc(C(F)(F)F)cc3)ccc2O[C@@H]1CN(C)C(=O)Nc1cccc2ccccc12,inactive
8,Cc1ccc(S(=O)(=O)N(C)C[C@H]2Oc3ccc(NC(=O)NC(C)C)cc3CC(=O)N([C@@H](C)CO)C[C@@H]2C)cc1,inactive
9,C[C@@H]1CCCCO[C@@H](CN(C)C(=O)Nc2ccccc2)[C@H](C)CN([C@H](C)CO)C(=O)c2cc(NS(=O)(=O)c3ccccc3)ccc2O1,inactive
10,O=C(C[C@H]1C=C[C@@H](NS(=O)(=O)c2ccc(F)cc2)[C@@H](CO)O1)NCc1ccc(Cl)c(Cl)c1,inactive
11,CCS(=O)(=O)N1C[C@]2(CN(C2)C(=O)Nc2ccc(cc2)F)c2c(n(c3cc(ccc23)OC)C)[C@H]1CO,inactive
12,COC(=O)c1c(C(=O)OC)c2n(c(=O)c1-c1ccccc1)[C@@H]1c3ccccc3O[C@@](COCc3ccc(OC)cc3)([C@@H]1CO[Si](C)(C)C(C)(C)C)N2C,inactive
13,C[C@H]1CN([C@@H](C)CO)C(=O)c2cc(NC(=O)C3CC3)ccc2O[C@H]1CN(C)C(=O)NC1CCCCC1,inactive
14,COc1ccc(NC(=O)N(C)C[C@H]2Oc3ccc(NS(=O)(=O)c4cn(C)cn4)cc3CC(=O)N([C@@H](C)CO)C[C@H]2C)cc1,inactive
15,CCCCCCCCCCCCCCCC(=O)CCO,inactive
16,C[C@H]1CN([C@@H](C)CO)C(=O)c2cccc(NC(=O)Nc3ccc(F)cc3)c2O[C@H]1CN(C)S(C)(=O)=O,inactive
17,C[C@@H]1CN([C@H](C)CO)C(=O)c2cc(NC(=O)Nc3ccc(F)cc3)ccc2O[C@@H](C)CCCCO[C@H]1CN(C)S(=O)(=O)c1ccccc1,inactive
18,O=C(NC1CCN(CCCCC2(C(=O)NCC(F)(F)F)c3ccccc3-c3ccccc32)CC1)c1ccccc1-c1ccc(C(F)(F)F)cc1,active
19,CCOC(=O)C[C@H]1CCCNC1,inactive
20,COc1ccc2c3c(n(c2c1)C)[C@@H](CO)N(Cc1cc(cc(c1)OC)OC)C[C@]13CN(C1)C(=O)CN1CCOCC1,inactive
